Compound activity (PubChem BioAssay)
Hits are enriched below; roughly 1.1% of the tested compounds scored in any of these assays.
gsp agonist: agonists of gsp mutant (McCune-Albright syndrome); gsp mutant cells, cAMP HTRF, 30 min; Potency, µM (doses to about 76.9 µM), for inactives: at the highest dose activation (cAMP increase), hits mostly activators; 0.13% of 340,000 active; AID 624287; active = well fitted activation curve with a large enough effect; inconclusive = small, poorly fitted or top-dose-only effect, or another doubt; inactive = no such curve, though single readings can be large or run the other way; cell line not stated here;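 note: phosphodiesterase inhibitor Ro 20-1724 added with compounds to block cAMP breakdown; potency is the fitted concentration of half-maximal effect; nearly all actives have a fitted effect of over 60% in size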
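Cells in DMEM/10% FBS with G418 were pretreated with compounds in DMSO plus […] (300 uM stock) for 30 min at 37C. cAMP was measured by HTRF (cAMP-d2 plus anti-cAMP antibody-K) after 30 min at room temperature.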
gsp antagonist: antagonists of gsp mutant (McCune-Albright syndrome) | gsp-mutant cells, cAMP HTRF, 30 min | Potency, µM (series often up to 76.9 µM), without a hit: top-dose activity change, negative = inhibition, actives largely listed as inhibitors | 0.4% of 340,000 active; calls by dose curve; cell line not stated here;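 note: intracellular cAMP measured with PDE inhibitor Ro 20-1724 present during compound exposure; potency is the fitted concentration of half-maximal effect; % is set by controls: 0 for no effect and ±100 for the full control effect; nearly all actives have a fitted effect of over 65% in size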
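HTRF cAMP measurement after 30 min RT detection following 30 min, 37C compound treatment alongside […] (added as 300 uM solution) in G418-selected cells seeded at 2000/well and grown 16–24 h.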
a7 integrin act: activates integrin-mediated alleviation for muscular dystrophy | alpha7betagal myoblasts, beta-gal FDG fluorescence, 48 h | Potency, µM (doses to about 38.3 µM), without a hit: at the highest dose activation, most hits filed as activators | 0.064% of 350,000 active;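 note: potency is the fitted concentration of half-maximal effect; 100% = response of the positive control SU9516; nearly all actives have a fitted effect of over 60% in size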
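Alpha7betagal+/- myoblasts (passage 13) were plated 16-24 hr, then exposed to compounds (1:260 dilution of DMSO stock) for 48 hours at 37C. After MPER lysis, β-galactosidase reporter activity was read as FDG fluorescence (ex 480/em 540) after 30 minutes.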
RXFP1 ag: agonists of human relaxin receptor RXFP1; Q9HBX9; HEK293T-RXFP1 cAMP TR-FRET, 30 min; response scale: percent of porcine relaxin response, buffer zero; Potency, µM (top dose mostly 57.5 µM), inactives show at the highest dose activation, most hits filed as activators; 0.3% of 370,000 active; AID 2676; note: potency is the fitted concentration of half-maximal effect; % is set by controls: 0 for no effect and ±100 for the full control effect; nearly all actives have a fitted effect of over 60% in size
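cAMP rise read by TR-FRET after 30 min, 37C compound exposure (up to 58 uM) in RXFP1-transfected HEK293 cells with Ro 20174 present. EC50 from Hill-equation fits, with 29 nM porcine relaxin as 100% and buffer as basal.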
ASM inhibitor: blocks human secretory acid sphingomyelinase; AID 504937; Potency, µM (top dose mostly 57.5 µM), for the others: at the top dose activity change, negative = inhibition, hits mostly inhibitors; placental ASM, HMU-PC fluorogenic substrate, 60 min; P17405; 0.006% of 340,000 active; note: potency is the fitted concentration of half-maximal effect
Target sequence (P17405 47-631 limits assumed): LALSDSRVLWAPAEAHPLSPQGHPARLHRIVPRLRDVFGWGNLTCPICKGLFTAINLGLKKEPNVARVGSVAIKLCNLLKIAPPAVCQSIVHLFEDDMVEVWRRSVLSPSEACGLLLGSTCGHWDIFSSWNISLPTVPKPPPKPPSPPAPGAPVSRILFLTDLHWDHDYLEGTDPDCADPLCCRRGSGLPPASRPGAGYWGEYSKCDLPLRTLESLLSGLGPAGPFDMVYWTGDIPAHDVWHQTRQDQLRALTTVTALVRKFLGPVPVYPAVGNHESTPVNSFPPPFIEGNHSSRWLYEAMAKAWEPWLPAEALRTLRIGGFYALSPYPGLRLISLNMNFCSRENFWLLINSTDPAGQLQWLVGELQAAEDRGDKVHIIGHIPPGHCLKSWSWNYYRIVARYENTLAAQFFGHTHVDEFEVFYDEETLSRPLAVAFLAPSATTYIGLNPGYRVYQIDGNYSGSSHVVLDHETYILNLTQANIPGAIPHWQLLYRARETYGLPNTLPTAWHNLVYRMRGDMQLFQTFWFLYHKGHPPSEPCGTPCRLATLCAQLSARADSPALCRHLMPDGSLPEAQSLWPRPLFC
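Fluorescence read-out (Ex 386 nm, Em 447 nm) after stopping the reaction at pH 10. Enzyme: ASM from human placenta; substrate HMU-PC0, 9 uM final; 60 min, 37 °C. Compound preincubation 10 min, ambient temperature.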
RXFP1 antagonist: blocks the human relaxin receptor RXFP1; HEK293-RXFP1, relaxin-stimulated cAMP HTRF, 30 min; stronger effect = lower value; activity change, negative = inhibition, % at 57.5 µM; 0.59% of 350,000 active; AID 1259400;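 active = activity change of -60% or lower, but not beyond a set lower limit; inconclusive = change between -60% and -40%, or beyond the set limit; inactive = change above -40%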; note: % is set by controls: 0 for no effect and ±100 for the full control effect
The depositor's hits bear a star; ? = inconclusive; · = no result given; ! = not active in a repeat; [ ] = remark or other dose. Unless noted, calls come from the whole dose curve; as a rule, active = well fitted curve in the direction sought with a large enough effect; inconclusive = small, poorly fitted or top-dose-only effect, or another doubt; inactive = no such curve, though single readings can be large; an effect the other way counts as inactive or inconclusive.

SMILES	gsp agonist	gsp antagonist	a7 integrin act	RXFP1 ag	ASM inhibitor	RXFP1 antagonist
CO[C@@]1(NC(=O)CSC[C@@H](N)C(=O)O)C(=O)N2C(C(=O)O)=C(CSc3nnnn3C)CS[C@@H]21	·	·	·	·	·	6
O=C(Nc1cccc2c1CCCC2)c1ccc(Cl)c([N+](=O)[O-])c1	10%[15.4 µM]	-8%	2%	-1%	-6%	-70*
CCC(=O)OCCNc1cc(Sc2nc3ccccc3s2)c2nonc2c1[N+](=O)[O-]	25%	7%	-45%[7.66 µM]	7%	-11%	-19
Cc1ccsc1CN(Cc1ccco1)C(=O)c1ccc(Cl)cc1	·	·	·	5%	·	-74*
COc1cc(/C=C/C(=O)O[C@H]2CC[C@]34C[C@]35CC[C@]3(C)[C@@H]([C@H](C)CCC=C(C)C)CC[C@@]3(C)C5CCC4C2(C)C)ccc1O (some centres undefined)	·	·	·	·	·	10
CCOc1ccc(C2C(C#N)=C(N)SC(N)=C2C#N)cc1OCC	?	17%	-22%	11%	0%	8
O=C(CSc1n[nH]c(=O)n1C1CC1)Nc1ccc(Cl)c(Cl)c1	-8%[15.4 µM]	-5%	6%	-1%	-3%	1
Cc1cc(C)n(-c2nc(SCCN(C)C)c3c4c(sc3n2)CCCC4)n1	22%	8%	-61%	4%	-9%	-61*
O=S(=O)(/N=S1/CC=CCN1S(=O)(=O)c1ccccc1)c1ccccc1 (centres undefined)	-1%	-11%	-40%	-1%	3%	-72*
COc1ccc(S(=O)(=O)Nc2cccc(-c3ccc(N4CCC(C)CC4)nn3)c2)c(OC)c1	·	·	·	1%	·	-13
COc1cc2c(cc1NC(=O)C(C)Sc1ccc(NC(C)=O)cc1)oc1ccccc12 (centres undefined)	?	20µM*	-37%	0%	-23%	-14
COc1ccc(-n2c(SCC(=O)Nc3ccc(Br)cc3)nc(O)cc2=O)cc1	-9%[15.4 µM]	-15%	-7%	0%	0%	-66*
Cc1cc(S(=O)(=O)Nc2ccc(C(=O)NCC3(N4CCCCC4)CCCCC3)cc2)ccc1F	18%[15.4 µM]	0%	-12%	0%	2%	-77*
COc1cc(NC(=O)Cn2c(=O)n(Cc3ccccc3Cl)c(=O)c3cc(OC)c(OC)cc32)cc(OC)c1	·	·	·	25µM*	·	·
O=C(CCN1C(=O)/C(=C/c2cccs2)SC1=S)Nc1ccc(O)cc1	11%	1%	-17%	4%	-5%	-9
Cc1[nH]c2ccccc2c1C(=O)C(=O)NCc1ccncc1	5%	6%	3%	·	-1%	·
Cc1ccc(C(=O)Nc2cccc(C(F)(F)F)c2)cc1NC(=O)c1csc(-c2ccncc2)n1	13%	-20%	8%	4%	-13%	10
COC(=O)c1ccc(CCc2cc(O)c(Br)cc2O)cc1	-4%	-6%	-54%	·	-12%	-96*
Cc1ccccc1OCc1ccc(-c2nc(C#N)c(N3CCN(c4cccc(Cl)c4)CC3)o2)o1	·	·	·	-1%	·	-4
O=C(Nc1ccc(F)cc1)c1nc(S(=O)(=O)Cc2ccccc2)ncc1Cl	-37%	40µM*	-63%	-2%	-6%	-105*
CN(CC(=O)Nc1ccc(F)cc1)C(=O)COC(=O)c1cccc(N(C)C)c1	25µM*	-4%	11%	3%	30%	10
COc1cc(C(=O)Nc2ccc(C)cn2)ccc1OCC(=O)N1CCOCC1	29%	-4%	-5%	-1%	-2%	1
COc1cccc(NC(=O)C2CCN(S(=O)(=O)c3c(C)noc3C)CC2)c1	·	·	·	3%	·	·
Cc1ccc(NC(=O)c2ccc(=O)n(Cc3ccccc3C)c2)c(C)c1	·	·	·	-2%	·	·
Cc1ccc(C(=O)NC(=S)Nc2ccc(-c3cc4ccccc4oc3=O)cc2)c(C)c1	20µM*	7%	8%	2%	24%	6
SMILES	gsp agonist	gsp antagonist	a7 integrin act	RXFP1 ag	ASM inhibitor	RXFP1 antagonist
CCCCCCCCCCCCCC(=O)NO	-4%	6%	8%	·	-19%	9
CCOc1ccc(-n2c([S-])c(C(=O)Nc3ccc(S(=O)(=O)N4CCOCC4)cc3)[n+]3cc(C(N)=O)ccc23)cc1	4%[15.4 µM]	11%	6%	32µM*	31%	-2
Cc1ccc(NN2C(=O)C=C(c3ccc(Cl)cc3)C2=O)cc1	?	-7%	0%	2%	-2%	-96*
COc1ccc(-c2csc(NC(=O)c3c(C)noc3C)n2)cc1OC	-40%	·	5%	·	·	-4
O=C(c1ccc(N2CCN(C(=O)c3cccc(F)c3)CC2)cc1)c1cccc(F)c1	3%	32µM*	-36%	1%	-7%	-5
O=C(CN1C(=O)/C(=C/c2ccccc2)SC1=S)NC1CCS(=O)(=O)C1 (centres undefined)	-1%	5%	-17%	-2%	3%	-61*
O=C(CN1C(=O)C2CC=CCC2C1=O)Nc1ccccc1N1CCCC1 (centres undefined)	7%	?	-5%	0%	0%	-15
CC(=O)O[C@@H]1C(=O)O[C@H]2[C@@H]1OC(=O)[C@@H]2OC(C)=O	·	·	·	·	·	21
Cc1cccc(N2CCN(C(=O)c3cc4c(=O)n(C)c5ccccc5c4n3C)CC2C)c1 (centres undefined)	-10%	?	-20%	-1%	-15%	-77*
Cc1c(/C=N\NC(=O)C2(C)CC2(Cl)Cl)cnn1C (centres undefined)	-18%	6%	20%	4%	4%	·
Cc1ccc(OCCC(=O)OCC(=O)c2c(N)n(CC(C)C)c(=O)n(C)c2=O)cc1	26%	-34%	-40%	1%	-11%	-1
COc1ccc(-c2ocnc2C(=O)N2CCN(Cc3cccnc3)CC2)cc1	-11%	3%	-17%	1%	0%	-1
CCOC(=O)c1c(-c2ccc(-c3ccccc3)cc2)csc1NC(=O)CNCCN(C)C	-6%[15.4 µM]	18%	-75%	0%	?	-103*
CCSc1nc(=S)cc(C)[nH]1	?	-10%	4%	2%	-1%	-75*
O=C(NCC(c1cccs1)N1CCOCC1)c1cc(=O)[nH]c2ccccc12 (centres undefined)	0%[15.4 µM]	5%	-7%	1%	0%	-77*
O=C(CSc1c2c(nc3cc(Cl)ccc13)CCCC2)N1CCN(c2ccccc2)CC1	·	·	·	9%	·	-20
CCN(CCNCC(O)COCc1ccc(Cl)cc1)c1cccc(C)c1 (centres undefined)	7%[15.4 µM]	11%	-3%	1%	-4%	-70*
O=S(=O)(c1ccccc1)N1CCN(S(=O)(=O)c2ccccc2)C1	29%	3%	4%	0%	-1%	-6
CCc1c(C)nc2nncn2c1NCc1ccc(Cl)cc1	·	·	·	0%	·	-8
O=C(O)c1ccc(CS(=O)(=O)c2ccc(Br)cc2)cc1	-7%	-7%	24%	-1%	-1%	2
